These results are taken from PubChem BioAssay (Tox21).

Where “and” joins values, the source holds several entries; their conditions need not be identical. Equal entries are not always repeated. Records with an inconclusive call do not appear. Where a structure was tested more than once in an assay, its records may differ in their call. Calls of active or inactive are those of the source. Unless noted, the call rests on the fitted dose curve.

Assay [1] is described as follows: Nuclear factor erythroid 2-related factor 2/antioxidant responsive element (Nrf2/ARE) small molecule agonists: qHTS cell viability counter screen in human keratinocytes (AID 1919968; active means well fitted curve in the direction sought with a large enough effect in the repeat runs; an effect the other way counts as inactive or inconclusive; further: nearly all actives have a fitted effect of over 55% in size). In short, it runs like this: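 KeratinoSens cells (HaCaT keratinocytes stably carrying an ARE-luciferase reporter) were seeded at 1,500 cells/well and rested 5 h at 37 C/5% CO2. They were then exposed to compounds in DMSO for 23 h. Viability was read by CellTiter-Fluor fluorescence after 1 h.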

Assay [2] addresses Gonadotropin-releasing hormone receptor (Homo sapiens) (UniProt P30968). The experiment in a line: Human gonadotropin-releasing hormone receptor (GnRHR) small molecule agonists, calcium flux assay in GnRHR-HEK293 cells (AID 1920063). Further: nearly all actives have a fitted effect of over 35% in size. In short, it runs like this:
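HEK293 cells stably expressing human GnRHR were plated 18 h at 37 °C, loaded with calcium dye 1 h at 37 °C, then given compound in agonist mode; fluorescence (Ex/Em 480/540) read kinetically for 3 min at 1 s intervals.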

Assay [3] deals with KiSS-1 receptor (Homo sapiens) (UniProt Q969F8). The assay is described as follows: Human kisspeptin (KISS1R) small molecule agonists, calcium flux assay in KISS1R-HEK293 cells (AID 1920064; active means well fitted curve in the direction sought with a large enough effect in the repeat runs; an effect the other way counts as inactive or inconclusive). Put shortly:
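HEK293 cells stably expressing human KISS1R were plated 18 h at 37 °C, loaded with calcium dye for 1 h at 37 °C, then given compound by pin tool. Fluorescence (Ex/Em 480/540) was read kinetically for 3 min.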

A short description of assay [4]: G protein-coupled receptor (GPCR) small molecule agonists, calcium flux assay: HEK293 wild type cell line counter screen (AID 1920065). In short, it runs like this: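 Cells were plated and cultured 18 h at 37 C/5% CO2, then loaded with calcium dye for 1 h at 37 C. Compounds in DMSO were pin-transferred in agonist mode, and fluorescence (Ex/Em 480/540) was read kinetically for 3 min at 1 s intervals.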

A short description of assay [5]: p53 small molecule agonists, cell-based qHTS assay with rat liver microsomes (AID 1963578). In short, it runs like this:
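Metabolic activation is supplied by rat liver microsomes with NADPH (each 0.5 mg/mL final). p53RE-bla cells incubate with compound 16 h at 37 C; reporter activity is measured by LiveBLAzer fluorescence.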

The nature of assay [6]: p53 small molecule agonists, cell-based qHTS assay (AID 1963582; active means well fitted activation curve with a large enough effect in the signal ratio in the repeat runs, not every such curve was filed as active; the % refers to the signal ratio). In short, it runs like this:
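p53RE-bla beta-lactamase reporter cells rested 5 h at 37 C/5% CO2, then received compounds in DMSO by pin transfer and were incubated 16 h at 37 C. LiveBLAzer B/G FRET substrate was loaded for 2 h at room temperature before fluorescence reading.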

Assay [7] has as its target 5-hydroxytryptamine receptor 2A (Homo sapiens) (UniProt P28223). The assay is described as follows: 5-hydroxytryptamine receptor 2A (HTR2A) small molecule antagonists, cell-based qHTS assay (AID 1963586). Further: nearly all actives have a fitted effect of over 45% in size. Further: potency means the concentration at half of the fitted maximal effect. Put shortly: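 Antagonist-mode intracellular calcium assay: DOI (4 nM) added after 5 min compound pre-incubation at room temperature to dye-loaded HTR2A-CHO cells. Fluorescence followed for 3 min, sampled every second.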

Assay [8] has the same target. The assay is described as follows: 5-hydroxytryptamine receptor 2A (HTR2A) small molecule agonists, cell-based qHTS assay (AID 1963587). Further: nearly all actives have a fitted effect of over 30% in size. Put shortly: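 HTR2A-CHO cells, plated 18 h at 37 C/5% CO2, dye-loaded 1 h at 37 C; compounds in DMSO added by pin tool (agonist mode). Intracellular calcium flux read as kinetic fluorescence on FDSS over 2 min at 1 s intervals.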

Assay [9] deals with Muscarinic acetylcholine receptor M1 (Homo sapiens) (UniProt P11229). The experiment in a line: Cholinergic receptor muscarinic 1 (CHRM1) small molecule antagonists, cell-based qHTS assay (AID 1963588). Further: nearly all actives have a fitted effect of over 40% in size. Further: potency means the concentration at half of the fitted maximal effect. Put shortly: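 CHRM1-CHO calcium-flux assay, antagonist mode. Cells were seeded 18 h, dye-loaded 1 h at 37 C and given compound for 5 min at RT, then acetylcholine was added at 50nM. FDSS fluorescence was read 3 min; 15 concentrations, three runs.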
Chain of Muscarinic acetylcholine receptor M1 (Homo sapiens) (P11229 whole entry, looked up): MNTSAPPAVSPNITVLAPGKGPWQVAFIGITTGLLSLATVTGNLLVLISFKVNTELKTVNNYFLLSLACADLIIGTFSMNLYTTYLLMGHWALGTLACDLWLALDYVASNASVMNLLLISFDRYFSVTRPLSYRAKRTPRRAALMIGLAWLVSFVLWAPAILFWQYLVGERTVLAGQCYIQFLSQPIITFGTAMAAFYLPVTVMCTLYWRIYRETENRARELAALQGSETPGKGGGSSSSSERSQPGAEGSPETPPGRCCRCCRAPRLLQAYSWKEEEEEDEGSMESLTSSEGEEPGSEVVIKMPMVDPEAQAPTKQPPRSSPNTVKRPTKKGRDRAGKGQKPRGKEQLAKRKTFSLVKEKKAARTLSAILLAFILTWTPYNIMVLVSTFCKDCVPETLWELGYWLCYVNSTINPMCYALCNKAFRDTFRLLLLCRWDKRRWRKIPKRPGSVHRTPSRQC

Assay [10] shares this target. The experiment in a line: Cholinergic receptor muscarinic 1 (CHRM1) small molecule agonists, cell-based qHTS assay (AID 1963589). Further: nearly all actives have a fitted effect of over 35% in size. In short, it runs like this:
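CHO cells stably expressing human CHRM1, seeded 18 h at 37 C/5% CO2, dye-loaded 1 h at 37 C, then given compound in agonist mode; intracellular calcium fluorescence read kinetically at 1 s intervals. Fifteen concentrations, three independent runs.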

A short description of assay [11]: cAMP Responsive Elements (CRE) small molecule agonists, cell-based qHTS assay (AID 1963590). Put shortly: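 CRE-bla HEK 293T cells in DMEM with 10% dialyzed FBS, NEAA, pyruvate and 25 mM HEPES were plated 18 h at 37 C/5% CO2, then exposed to compounds in DMSO for 3 h before LiveBLAzer B/G FRET substrate addition.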
The nature of assay [12]: cAMP Responsive Elements (CRE) small molecule antagonists, cell-based qHTS assay (AID 1963591; active means well fitted inhibition curve with a large enough effect in the signal ratio in the repeat runs, not every such curve was filed as active; the % refers to the signal ratio). Put shortly: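 CRE-bla HEK293T cells were plated 18 h at 37 °C/5% CO2, pinned with compound in DMSO, then stimulated with NKH477 at 0.25 uM final for 3 h. LiveBLAzer B/G FRET substrate was added and plates incubated 2 h at room temperature.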
The target of assay [13] is Beta-2 adrenergic receptor (Homo sapiens) (UniProt P07550). The experiment in a line: Adrenergic beta2 receptor (ADRB2) small molecule antagonists, cell-based qHTS assay (AID 1963592). Further: series mostly up to about 92 µM; nearly all actives have a fitted effect of over 50% in size. In short, it runs like this: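 Cells (CHO, stable ADRB2 overexpression) incubated 18-20hr at 37C; compounds added from DMSO; agonist mix (1nM isoproterenol, 100uM IBMX, 25uM Ro-20-1724) added; 0.5hr RT; d2-cAMP and anti-cAMP-cryptate added; 1hr RT; 665/615 nm read.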
Chain of Beta-2 adrenergic receptor (Homo sapiens) (P07550 whole entry, looked up): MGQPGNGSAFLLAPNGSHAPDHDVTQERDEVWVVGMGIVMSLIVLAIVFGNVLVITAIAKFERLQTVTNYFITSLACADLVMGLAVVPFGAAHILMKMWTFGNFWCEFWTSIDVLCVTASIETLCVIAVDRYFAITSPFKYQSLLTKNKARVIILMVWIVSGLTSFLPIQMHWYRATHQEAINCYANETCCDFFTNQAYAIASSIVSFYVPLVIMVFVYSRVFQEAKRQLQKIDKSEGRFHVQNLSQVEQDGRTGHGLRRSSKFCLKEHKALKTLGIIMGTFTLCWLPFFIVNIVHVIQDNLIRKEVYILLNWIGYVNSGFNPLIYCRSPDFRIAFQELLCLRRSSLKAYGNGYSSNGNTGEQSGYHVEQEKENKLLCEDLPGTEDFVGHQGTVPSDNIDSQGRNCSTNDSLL

Assay [14] has the same target. The experiment in a line: Adrenergic beta2 receptor (ADRB2) small molecule agonists, cell-based qHTS assay (AID 1963593).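 Further: CHO cells stably overexpressing human ADRB2.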 Put shortly:
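CHO cells stably over-expressing ADRB2 were plated overnight at 37C, then dosed with compounds plus a stimulation mix containing 100uM IBMX and 25uM Ro-20-1724 for 0.5hr at room temperature. cAMP was measured by HTRF competition, 1hr.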

The target of assay [15] is D(2) dopamine receptor (Homo sapiens) (UniProt P14416). The assay is described as follows: Dopamine D2 receptor (DRD2) small molecule agonists, cell-based qHTS assay (AID 1963594). Further: nearly all actives have a fitted effect of over 35% in size. Put shortly: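 HEK293 cells stably expressing DRD2 were cultured 24 h at 37 C, then given Ro20-1724 (0.1 mM final) and compounds for 10 min at room temperature. NKH477 (200nM) was then added for 30 min. cAMP was read by HTRF.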
Chain of D(2) dopamine receptor (Homo sapiens) (P14416 whole entry, looked up): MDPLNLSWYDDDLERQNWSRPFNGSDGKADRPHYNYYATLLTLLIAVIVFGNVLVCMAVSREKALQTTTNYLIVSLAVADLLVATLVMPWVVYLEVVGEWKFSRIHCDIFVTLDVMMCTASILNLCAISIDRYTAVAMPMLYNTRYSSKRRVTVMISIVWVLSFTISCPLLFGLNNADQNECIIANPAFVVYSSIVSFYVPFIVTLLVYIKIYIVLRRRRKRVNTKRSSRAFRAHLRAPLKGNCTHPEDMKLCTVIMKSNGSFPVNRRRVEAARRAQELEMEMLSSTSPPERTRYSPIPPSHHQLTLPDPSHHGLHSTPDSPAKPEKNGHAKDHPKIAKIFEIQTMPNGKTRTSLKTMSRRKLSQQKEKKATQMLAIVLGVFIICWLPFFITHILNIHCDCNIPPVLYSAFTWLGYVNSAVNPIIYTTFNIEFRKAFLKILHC

Assay [16] in a line: p53 small molecule agonists, cell-based qHTS assay with human liver microsomes: qHTS cell viability counter screen (AID 1963579). Further: nearly all actives have a fitted effect of over 45% in size. Put shortly: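 After the 460/530 nm beta-lactamase read, CellTiter-Glo was added to the same wells and luminescence measured after 30 min at room temperature, giving viability of p53RE-bla cells treated 16 h with compounds plus microsomes and NADPH.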

Assay [17] in a line: p53 small molecule agonists, cell-based qHTS assay with rat liver microsomes: qHTS cell viability counter screen (AID 1963580). Further: nearly all actives have a fitted effect of over 45% in size. In short, it runs like this: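 In HCT-116 cells carrying a p53 response element-bla reporter, compounds were metabolically activated in situ by rat liver microsomes with NADPH over 16 h. Cell ATP content then served as the cytotoxicity measure.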
Assay [18] in a line: p53 small molecule agonists, cell-based qHTS assay: qHTS cell viability counter screen (AID 1963581). Further: nearly all actives have a fitted effect of over 45% in size. In short, it runs like this: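 p53RE-bla HCT-116 cells were exposed to compounds for 16 h at 37 C; after the beta-lactamase FRET read in the same wells, CellTiter-Glo was added and luminescence (intracellular ATP) read after 30 min at room temperature.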
For assay [19], the target named is D(2) dopamine receptor (Homo sapiens) (UniProt P14416). The assay is described as follows: Dopamine D2 receptor (DRD2) small molecule antagonists, cell-based qHTS assay (AID 1963595; active means well fitted inhibition curve with a large enough effect in the signal ratio in the repeat runs, with a control signal flat; the % refers to the signal ratio). In short, it runs like this:
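In this cell-based antagonist screen, compounds act for 10 min at room temperature before a 30 min challenge with 12 nM quinpirole and 200 nM NKH477. cAMP is quantified by HTRF competition in DRD2-HEK293 cells containing 0.1 mM Ro20-1724.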

Chain of 5-hydroxytryptamine receptor 2A (Homo sapiens) (P28223 whole entry, looked up): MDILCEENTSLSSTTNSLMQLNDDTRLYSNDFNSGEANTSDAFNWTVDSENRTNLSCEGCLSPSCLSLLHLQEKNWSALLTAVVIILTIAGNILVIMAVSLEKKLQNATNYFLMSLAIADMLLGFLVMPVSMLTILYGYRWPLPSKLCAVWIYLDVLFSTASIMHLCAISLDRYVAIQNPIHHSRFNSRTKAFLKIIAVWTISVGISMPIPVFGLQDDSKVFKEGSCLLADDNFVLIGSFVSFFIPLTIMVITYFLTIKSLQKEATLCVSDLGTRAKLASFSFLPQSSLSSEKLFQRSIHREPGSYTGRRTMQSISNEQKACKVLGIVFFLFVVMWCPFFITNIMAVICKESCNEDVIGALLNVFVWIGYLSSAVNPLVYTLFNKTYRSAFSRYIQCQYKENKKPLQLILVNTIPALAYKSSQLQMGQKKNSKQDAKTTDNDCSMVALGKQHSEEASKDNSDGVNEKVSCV
Chain of Gonadotropin-releasing hormone receptor (Homo sapiens) (P30968 whole entry, looked up): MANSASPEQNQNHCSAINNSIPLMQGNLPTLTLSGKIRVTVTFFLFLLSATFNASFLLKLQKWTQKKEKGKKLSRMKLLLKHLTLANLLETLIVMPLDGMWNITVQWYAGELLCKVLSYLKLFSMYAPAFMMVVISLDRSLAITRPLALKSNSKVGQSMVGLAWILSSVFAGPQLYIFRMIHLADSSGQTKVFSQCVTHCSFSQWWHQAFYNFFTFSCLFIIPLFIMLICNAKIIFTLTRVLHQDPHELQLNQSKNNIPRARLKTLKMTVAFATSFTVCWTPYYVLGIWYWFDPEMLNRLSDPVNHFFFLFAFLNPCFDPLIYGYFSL
Chain of KiSS-1 receptor (Homo sapiens) (Q969F8 whole entry, looked up): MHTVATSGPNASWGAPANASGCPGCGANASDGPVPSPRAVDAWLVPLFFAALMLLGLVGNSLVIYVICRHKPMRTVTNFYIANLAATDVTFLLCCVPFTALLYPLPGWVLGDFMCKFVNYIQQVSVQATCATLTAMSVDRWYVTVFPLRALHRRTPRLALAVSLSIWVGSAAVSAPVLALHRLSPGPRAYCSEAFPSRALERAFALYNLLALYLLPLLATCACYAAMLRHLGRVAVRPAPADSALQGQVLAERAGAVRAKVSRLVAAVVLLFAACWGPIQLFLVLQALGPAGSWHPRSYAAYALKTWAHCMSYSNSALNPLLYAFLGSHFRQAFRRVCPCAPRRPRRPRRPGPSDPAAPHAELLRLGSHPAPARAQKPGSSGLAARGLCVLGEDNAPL

For `C=C[Si](OC(C)=O)(OC(C)=O)OC(C)=O`, the Potency entry in [1], in [2], in assay [3], in assay [4], in assay [5] and in assay [6] was “inactive” throughout. The Potency entry in [7], in assay [8], in assay [9], in assay [10], in assay [11] and in [12] was “inactive” in each case. In addition, the Potency entry in [13], in [14] and in assay [15] was “inactive” in each case.

On to `C[C@@H]1C[C@H]2[C@@H]3C[C@H](F)C4=CC(=O)C=C[C@]4(C)[C@@]3(F)[C@@H](O)C[C@]2(C)[C@@]1(O)C(=O)CO`, for which the Potency result in assay [1], in assay [2], in assay [3], in [4], in [16] and in assay [17] was “inactive” each time. Besides, the Potency result in assay [18], in assay [7], in assay [8], in assay [9], in assay [10] and in assay [11] was “inactive” in each case. For the same molecule, the Potency result in assay [12], in assay [14], in assay [15] and in [19] was “inactive” each time.

Regarding `Cc1cccc(N(C)C(=S)Oc2ccc3c(c2)C2CCC3C2)c1` (centres undefined), the Potency result in assay [1], in [2], in assay [3], in assay [4], in assay [16] and in [17] was “inactive” each time. The Potency result in assay [18], in [8], in assay [9], in assay [10], in assay [12] and in assay [13] was “inactive” each time. In addition, the Potency entry in assay [14], in assay [15] and in [19] was “inactive” each time. The Potency in [7] is 1.63 µM (active).

For the molecule `CCN(CC)CC`, the Potency result in [1], in assay [2], in assay [3], in assay [4], in assay [5] and in assay [16] was “inactive” throughout. Moreover, the Potency entry in assay [17], in [18], in assay [8], in assay [9], in assay [10] and in assay [11] was “inactive” each time. Further, the Potency entry in assay [12], in assay [13], in [15] and in assay [19] was “inactive” each time.

`CCN(CC)c1cccc(O)c1`: the Potency entry in assay [1], in assay [2], in assay [3], in assay [4], in assay [5] and in assay [16] was “inactive” in each case. Further, the Potency result in assay [18], in assay [6], in assay [7], in [8], in [9] and in assay [10] was “inactive” throughout. Further, the Potency entry in assay [11], in [12], in assay [13], in [15] and in assay [19] was “inactive” throughout.

For the molecule `COC(Cc1ccccc1)OC`, the Potency result in assay [1], in assay [2], in assay [3], in [4], in assay [16] and in assay [17] was “inactive” in each case. Moreover, the Potency entry in [18], in [7], in assay [8], in assay [9], in assay [10] and in assay [11] was “inactive” each time. Moreover, the Potency entry in assay [13], in assay [14], in assay [15] and in assay [19] was “inactive” throughout.

Turning to `c1cnc(N2CCN(Cc3ccc4c(c3)OCO4)CC2)nc1`, the Potency entry in assay [1], in assay [2], in assay [3], in assay [4], in [5] and in assay [17] was “inactive” each time. The Potency entry in assay [18], in [6], in assay [8], in assay [9], in assay [10] and in assay [11] was “inactive” each time. Moreover, the Potency entry in [12] is “inactive”.

As for `O=C(c1ccccc1)c1ccc(O)cc1O`, the Potency result in [1], in [2], in assay [3], in [4], in assay [5] and in assay [16] was “inactive” in each case. Also, the Potency result in assay [17], in assay [8], in assay [10], in assay [12], in [13] and in assay [15] was “inactive” each time. Moreover, the Potency entry in [19] was “inactive”. Moreover, the Potency in [7] was 38.2 µM (active) and 33.4 µM (active); in assay [9] it was 19.2 µM (active) and inactive.
